Among all 5,500 compounds or so, about 2,000 (36%) were called active. Not shown: some 18% with an inconclusive outcome. Rule as the data show it: active = normalized growth mostly below about 0.91 (no sharp cut-off); inconclusive = no clear call, values can overlap the other calls; inactive = mostly above about 0.92. This is one part of the list.
Experiment: chemical genetic growth profiling, strain panel (AID 1159580);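 also: tested at 20 µM; growth read once vehicle control cultures reached saturation at 30 °C; 1 = growth at the plate median or of vehicle wells; lower values mean less growth of the strain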
Settings: growth OD
[1] = S. cerevisiae deletion strains, locus YAL013W, strain DEP1, active compounds read low
[2] = S. cerevisiae deletion strains, locus YDR150W, strain NUM1, active compounds read low
[3] = S. cerevisiae deletion strains, locus YJR075W, strain HOC1, active compounds read low
[4] = S. cerevisiae deletion strains, locus YMR263W, strain SAP30, active compounds read low
[5] = S. cerevisiae deletion strains, locus YNL128W, strain TEP1, active compounds read low
[6] = S. cerevisiae deletion strains, locus YNL153C, strain GIM3, active compounds read low
[7] = S. cerevisiae deletion strains, locus YNL322C, strain KRE1, active compounds read low
[8] = S. cerevisiae deletion strains, locus YPL241C, strain CIN2, active compounds read low

Measured: normalized growth

O=C1c2ccccc2C(=O)N1CN1CCC(O)(c2ccc(Cl)cc2)CC1
inactive: [1] 0.975 | S. cerevisiae deletion strains, locus YBR229C, strain ROT2, active compounds read low 0.982 | S. cerevisiae deletion strains, locus YDL101C, strain DUN1, active compounds read low 0.988 | S. cerevisiae deletion strains, locus YDL134C, strain PPH21, active compounds read low 1.01 | [2] 1.01 | S. cerevisiae deletion strains, locus YEL061C, strain CIN8, active compounds read low 0.991 | S. cerevisiae deletion strains, locus YGR078C, strain PAC10, active compounds read low 0.981 | S. cerevisiae deletion strains, locus YGR229C, strain SMI1, active compounds read low 0.999 | S. cerevisiae deletion strains, locus YHR030C, strain SLT2, active compounds read low 0.953 | S. cerevisiae deletion strains, locus YHR087W, strain rtc3, active compounds read low 0.99 | S. cerevisiae deletion strains, locus YJR043C, strain POL32, active compounds read low 0.966 | [3] 0.987 | S. cerevisiae deletion strains, locus YKL190W, strain CNB1, active compounds read low 1.01 | S. cerevisiae deletion strains, locus YLR039C, strain RIC1, active compounds read low 0.988 | S. cerevisiae deletion strains, locus YLR058C, strain SHM2 (second series), active compounds read low 0.978 | S. cerevisiae deletion strains, locus YLR085C, strain ARP6, active compounds read low 1.06 | S. cerevisiae deletion strains, locus YLR262C, strain YPT6, active compounds read low 0.93 | S. cerevisiae deletion strains, locus YML094W, strain GIM5, active compounds read low 1.02 | S. cerevisiae deletion strains, locus YMR219W, strain ESC1, active compounds read low 0.993 | [4] 0.926 | [5] 0.987 | [6] 1.02 | S. cerevisiae deletion strains, locus YNL298W, strain CLA4 (second series), active compounds read low 0.974 | [7] 0.985 | S. cerevisiae deletion strains, locus YNR030W, strain Alg12, active compounds read low 0.991 | S. cerevisiae deletion strains, locus YPL055C, strain LGE1, active compounds read low 0.947 | [8] 1.01 | S. cerevisiae deletion strains, locus YPR135W, strain CTF4, active compounds read low 0.94 | S. cerevisiae strains, strain wild type, active compounds read low 0.992

O=C1NCN(c2ccccc2)C12CCN(CCCC(c1ccc(F)cc1)c1ccc(F)cc1)CC2
inactive: [1] 1.01 | S. cerevisiae deletion strains, locus YAL040C, strain CLN3, active compounds read low 0.995 | S. cerevisiae deletion strains, locus YCL061C, strain MRC1 (second series), active compounds read low 1 | [2] 0.987 | S. cerevisiae deletion strains, locus YDR363W, strain ESC2, active compounds read low 0.992 | S. cerevisiae deletion strains, locus YER002W, strain NOP16, active compounds read low 1.03 | [3] 0.998 | [4] 1 | [5] 1.05 | [6] 0.982 | S. cerevisiae deletion strains, locus YNL197C, strain WHI3, active compounds read low 1.09 | S. cerevisiae deletion strains, locus YNL224C, strain SQS1, active compounds read low 1.07 | [7] 1 | S. cerevisiae deletion strains, locus YOR083W, strain WHI5 (second series), active compounds read low 1.09 | [8] 1
